M1 PAM = human CHRM1 positive allosteric modulation | P11229 | CHO-K1 hM1, Fluo-8 calcium fluorescence, ACh EC20; 0% = ACh EC20, 100% = maximal ACh | activation, % at 3 µM | hit rate 0.088% among 360,000 | AID 588819; in the data active = activation above about 19%, passing the limit was not always enough
M4 ag = CHRM4 agonism in calcium assay; P08173; CHO-K1 hM4/Gqi5, Fluo-8 calcium fluorescence; vehicle 0%, full acetylcholine response 100%; activation, % at 3 µM; hit rate 0.14% among 360,000;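 active = activation above the run mean over all test wells plus 3 SD, cut at about 32% in these data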;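 note: peak over basal fluorescence ratio per well then scaled between controls; 0% = DMSO wells and 100% = acetylcholine at EC100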
Target sequence (P08173 whole entry, looked up): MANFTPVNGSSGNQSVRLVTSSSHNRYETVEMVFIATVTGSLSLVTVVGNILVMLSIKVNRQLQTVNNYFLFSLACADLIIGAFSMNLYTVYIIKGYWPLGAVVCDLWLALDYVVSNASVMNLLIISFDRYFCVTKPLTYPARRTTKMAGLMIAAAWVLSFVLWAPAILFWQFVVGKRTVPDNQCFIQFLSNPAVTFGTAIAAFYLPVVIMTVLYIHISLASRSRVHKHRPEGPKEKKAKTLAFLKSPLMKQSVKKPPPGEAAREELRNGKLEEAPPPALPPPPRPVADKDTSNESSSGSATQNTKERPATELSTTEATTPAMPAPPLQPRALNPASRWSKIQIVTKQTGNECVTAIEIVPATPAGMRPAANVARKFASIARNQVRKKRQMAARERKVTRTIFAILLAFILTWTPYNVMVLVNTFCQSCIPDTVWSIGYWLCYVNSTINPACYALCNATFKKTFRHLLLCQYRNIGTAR
CHRM4 antagonist = blocks acetylcholine activation of human M4 receptor. P08173. CHO-hM4 cells, ACh EC80, Fluo-8 calcium fluorescence. inhibition, % at 3 µM. hit rate 0.73% among 360,000. AID 624125;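 active = inhibition above its plate's cutoff, the mean inhibition of sample wells plus 3 SD, cut at about 27% in these data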;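 note: 0% = acetylcholine EC80 with DMSO and 100% = DMSO without agonist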
M4 PAM = potentiates acetylcholine response at human M4 receptor. CHO-K1 hM4/Gqi5, Fluo-8 calcium fluorescence, ACh EC20; 0% = ACh EC20, 100% = maximal ACh. activation, % at 3 µM. hit rate 0.4% among 360,000. AID 624126;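 active = activation above its plate's cutoff, the mean activation of sample wells plus 3 SD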
CHRM1 agonist = activates human CHRM1 receptor. CHO-K1 hM1, Fluo-8 calcium fluorescence, agonist mode; 0% DMSO, 100% acetylcholine EC100. activation, % at 3 µM. hit rate 0.33% among 360,000. AID 588814;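 active = activation above the run's mean compound activation plus 3 SD, cut at about 16% in these data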;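 note: peak over basal fluorescence ratio within a 140 s kinetic read after compound addition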
CHRM1 antagonist = antagonists of human M1 muscarinic receptor. P11229. CHO-K1 hM1, Fluo-8 calcium fluorescence, ACh EC80 antagonist. inhibition, % at 3 µM. hit rate 1.3% among 360,000. AID 588852;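 active = percent inhibition above its own plate's cutoff, namely the mean of that plate's compound wells plus 3 SD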;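 note: peak over basal fluorescence ratio during 140 s after agonist addition; 0% = ACh EC80 plus DMSO and 100% = DMSO alone without agonist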
* marks the source's active call; other numbers are inactive results. Most compounds without a hit are left out; they make up all but 2.2% or so of the library.

SMILES | M1 PAM | M4 ag | CHRM4 antagonist | M4 PAM | CHRM1 agonist | CHRM1 antagonist
CC(O)(CS(=O)(=O)c1ccc(Br)cc1)c1ccccc1 (configuration not stated) | 7 | 0 | 5 | 5 | -2 | -5
CS(=O)(=O)N1CCC(C(=O)NCCC2=CCCCC2)CC1 | 12 | 2 | 3 | 5 | 0 | -8
Cc1ccc(-n2c(C)cc(/C=C3\NC(=O)NC3=O)c2C)c(C)c1 | -19 | -1 | 35* | -24 | -8 | 32*
CC(C)N(CC#CC(O)(c1ccccc1)c1ccccc1)C(C)C | -26 | 1 | 98* | -59 | -9 | 100*
O=C(c1ccoc1)N1CCC2(CCCN(Cc3ccc(F)c(F)c3)C2)C1 (configuration not stated) | -22 | 0 | 4 | -15 | -6 | 55*
CC(/C=N/NC(=O)c1sc(N)nc1C)=C\c1ccccc1 | 8 | 2 | -6 | 6 | 25* | -3
CN1C/C(=C\c2ccc(N3CCOCC3)cc2)C(=O)/C(=C/c2ccc(N3CCOCC3)cc2)C1 | -10 | 6 | 9 | -14 | 1 | 22
CN(C)CCCNC(=S)NCC(c1ccc(Cl)cc1Cl)c1c[nH]c2ccccc12 (configuration not stated) | -5 | 16 | 29* | -11 | -9 | 6
O=C1/C(=C\c2c(NCCOCCO)nc3ccccn3c2=O)SC(=S)N1Cc1ccco1 | -19 | 19 | 24 | -12 | 30* | 34
Cc1ccc(NC(=O)C/C(N)=N/OC(=O)c2ccccc2)cc1 | 6 | 2 | -21 | 12 | -8 | -13
COc1ccc(/C(C)=N/N2CCCCC2)c(O)c1 | 4 | 1 | -10 | 3 | 18* | 1
O=S(=O)(c1ccc(F)cc1)N1CCN(CC(O)COCC2CCCO2)CC1 (configuration not stated) | -2 | 1 | 5 | -7 | -3 | 8
CC(NCc1ccc(S(N)(=O)=O)cc1)C(=O)NCc1ccccc1 (configuration not stated) | 10 | 0 | 8 | 0 | -8 | -10
COC(=O)CN1C(=O)Nc2ccc(C)cc2C1c1ccccc1 (configuration not stated) | 0 | 1 | -6 | 11 | -7 | 6
COc1ccc(C)cc1-n1ccn(CC(=O)Nc2ccc(Br)cc2F)c(=O)c1=O | -2 | 1 | 0 | -3 | 0 | -6
COc1ccc(C2C(C(=O)N3CCN(C)CC3)c3ccccc3C(=O)N2C2CCCCC2)cc1 (configuration not stated) | -4 | 2 | -9 | 22* | -4 | -5
COc1ccc(CN2C(=O)C(CC(=O)NCc3ccco3)CC(C(=O)N(C(C)C)C(C)C)=C2C)cc1 (configuration not stated) | -6 | 0 | 1 | -5 | -6 | 9
CCOc1ccccc1-n1c(CNc2ccc(F)cc2)nnc1SCC(=O)NCc1ccco1 | 7 | 2 | -9 | 7 | -4 | -7
CC(C)(C)n1nnnc1C(c1cccs1)N(Cc1ccc(Cl)cc1)CC1CCCO1 (configuration not stated) | -12 | -1 | 3 | -7 | -2 | -11
CCCOc1ccc(Br)cc1/C=N/NC(=O)c1cc(OC)c(OC)c(OC)c1 | 6 | 3 | 16 | 28* | -3 | -15
O=C(NCc1ccccc1)C1CCCN(S(=O)(=O)c2cccc3nsnc23)C1 (configuration not stated) | 2 | 5 | -16 | 10 | -3 | 2
CCOC(=O)C1CCCN(CC(=O)Nc2cc(C)cc(C)c2)C1 (configuration not stated) | 13 | 0 | -5 | 2 | 3 | -18
CN1CCN(CCC=C2c3ccccc3Sc3ccc(S(=O)(=O)N(C)C)cc32)CC1 | -9 | 8 | 10 | -13 | -3 | -13
S=C1NC[C@H](Cc2ccccc2)N1CC1CCN(CCCC2CCCC2)CC1 | -27 | 8 | 42* | -15 | -11 | 38*
NC(=Nc1nc(-c2ccccn2)cc2ccccc12)c1ccccn1 | -14 | 1 | 0 | -1 | -1 | 33*
SMILES | M1 PAM | M4 ag | CHRM4 antagonist | M4 PAM | CHRM1 agonist | CHRM1 antagonist
O=C(c1cnn2c(C(F)F)cc(C3CC3)nc12)N1CCc2ccccc2C1 | 7 | 11 | -6 | -12 | 10 | -4
CC1(C)CC(C(CCN(Cc2ccccc2)C(=O)c2ccco2)c2ccc(F)cc2)CCO1 (configuration not stated) | -19 | 8 | 27* | -18 | -3 | 36*
CCCCC(c1nc2ccccc2[nH]1)n1c(-c2ccccc2)nc2cc(C)c(C)cc21 (configuration not stated) | 2 | 0 | -18 | 3 | -3 | -24
Cc1cccc(C)c1NC(=O)NC1(C(=O)N2CCCCC2)CCCCC1 | 4 | 2 | -5 | -3 | -5 | -5
Cn1c(=O)[nH]c(=O)c2c1nc([N+](=O)[O-])n2Cc1ccccc1 | 3 | 1 | -24 | 41* | 0 | -10
COc1ccc2c(c1)CCc1sc(NC(=O)c3ccco3)nc1-2 | 26 | 2 | -30 | 28* | 1 | -38
O=[N+]([O-])c1ccc(Cl)cc1N1CCCC1 | 10 | 0 | -2 | 5 | -3 | -7
CN1CCN(c2ccc(NC(=S)NC(=O)c3cccc4ccccc34)cc2)CC1 | -22 | 3 | 5 | -1 | -3 | 45*
CCCCSc1nc2c(cc1C#N)CCC2 | 5 | 0 | -3 | 4 | -2 | -11
O=C(CSc1nn(-c2ccc(F)cc2)c(=S)s1)NCC1CCCO1 (configuration not stated) | 2 | -1 | 2 | -5 | -5 | 3
CC(C)(C)C(=O)Nc1nc2c(c(=O)[nH]1)CCCC2 | 7 | 2 | -2 | 21* | -2 | 6
O=C(NC1CCCC1)c1c[nH]c2ccc(F)cc2c1=O | 8 | 3 | -2 | 5 | -1 | -8
CC(=O)c1cccc(NC(=O)c2ccc3ccccc3c2)c1 | -3 | 10 | -4 | -9 | -3 | 5
COc1ccccc1C(=O)N/N=C(\C)CC(=O)Nc1ccc(Nc2ccccc2)cc1 | 2 | 4 | 5 | -5 | -5 | -7
COCCNC(=O)c1ccc(N2CC3CC(C2)c2cccc(=O)n2C3)c(NC(=O)c2ccccc2Cl)c1 (configuration not stated) | 4 | 0 | -10 | 1 | 26* | -19
CCN1C(=O)c2cccc3c(N)ccc(c23)C1=O | -37 | 317* | 44* | -24 | 192* | 48*
NCCCC(=O)N1c2ccccc2Sc2ccccc21 | -27 | 1 | 42* | -14 | -10 | 94*

Screens from PubChem.
